# Source: PubChem BioAssay (National Center for Advancing Translational Sciences (NCATS))
# Rows were chosen to be rich in hits. Some 8.9% of all compounds tested hit in one or more screens of this group.
# MCF10A rereplic: DNA re-replication induction in MCF 10a cells. MCF 10A DNA re-replication, Hoechst nuclear intensity, 48 h. Potency, µM (highest dose often 46.1 µM), actives largely listed as activators. 350,000 compounds, 2.9% hits. AID 624296; also: nearly all actives have a fitted effect of over 50% in size
# SW480 rereplic: inducers of DNA re-replication in SW480 colon cancer cells | SW480 DNA re-replication, Hoechst DNA content imaging, 48 h | 340,000 compounds, 1.8% hits | Potency, µM (highest dose often 46.1 µM), most hits filed as activators; also: nearly all actives have a fitted effect of over 55% in size
#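 DNA re-replication was detected as more nuclei of elevated Hoechst intensity after 48 hr exposure to compound (23 nL pinned per well of 250 cells).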
# D3 ag: agonists of human D3 dopamine receptor; D3R DiscoveRx beta-arrestin cells, luminescence, 90 min; AID 652048; 410,000 compounds, 0.58% hits; max activation, %; in the data active = max activation above about 30%
# Target sequence (P35462 whole entry, looked up): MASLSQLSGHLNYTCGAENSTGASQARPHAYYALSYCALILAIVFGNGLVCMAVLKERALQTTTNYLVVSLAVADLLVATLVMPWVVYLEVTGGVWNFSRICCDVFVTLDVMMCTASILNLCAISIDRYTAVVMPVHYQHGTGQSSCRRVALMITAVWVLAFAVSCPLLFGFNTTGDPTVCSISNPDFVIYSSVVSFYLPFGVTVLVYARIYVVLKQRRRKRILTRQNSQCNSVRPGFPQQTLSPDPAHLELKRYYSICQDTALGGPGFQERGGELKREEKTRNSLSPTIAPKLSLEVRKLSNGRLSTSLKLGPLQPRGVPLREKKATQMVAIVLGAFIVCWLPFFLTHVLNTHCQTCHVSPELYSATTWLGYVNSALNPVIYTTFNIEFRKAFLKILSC
#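 Cells at 1500/well, incubated overnight, then treated with pinned compounds (dopamine as control) for 90 min at 37 degrees C. DiscoveRx reagent added for 30 - 60 minutes at room temperature; luminescence read.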
# KB-3-1 tox: kills parental KB-3-1 adenocarcinoma cells; KB-3-1 viability, CellTiter-Glo ATP luminescence, 72 h; Potency, µM (titrated, usually from 46.1 µM), usual class: cytotoxic; 400,000 compounds, 1.4% hits; also: nearly all actives have a fitted effect of over 60% in size
#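 Parental KB-3-1 adenocarcinoma cells in phenol-red-free DMEM with 10% FBS were pin-treated with compounds at several concentrations, incubated 72 h at 37 °C, and viability read by CellTiter-Glo luminescence; concentration-effect curves were fitted after normalization.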
# D3 antag: antagonists of human D3 dopamine receptor; P35462; D3R cells, DiscoveRx beta-arrestin luminescence, antagonist mode; hits give low values; max response, negative = inhibition, %; 360,000 compounds, 2.5% hits; AID 652054; in the data active = max response below about -50%; inconclusive = no clear call, values can overlap the other calls
#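 Cells plated overnight at 1500 cells/well, then exposed to library compounds with dopamine controls for 90 minutes at 37 degrees C. DiscoveRx reagent added for 30–60 minutes at room temperature; luminescence read, quantitative HTS format.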
# KB-V1 cytotox: kills drug-selected multidrug resistant KB-V1 cells; KB-V1 MDR cells viability, CellTiter-Glo, 72 h; Potency, µM (titrated, usually from 46.1 µM), usual class: cytotoxic; 400,000 compounds, 3.4% hits; also: nearly all actives have a fitted effect of over 60% in size
#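 Luminescent ATP read-out (CellTiter-Glo, 10 min) measures survival of drug-selected KB-V1 MDR cells after 72 h, 37 degrees C compound exposure. Medium: phenol-red-free DMEM, 10% FBS. Values from fitted concentration-response curves.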
# A number is an active result; 0 = inactive; ? = inconclusive; - = not tested or not shown; ! = a repeat was not active; [ ] = another dose, or the depositor's remark. Unless noted, calls follow the shape of the dose curve; as a rule, active = well fitted curve in the direction sought with a large enough effect; inconclusive = small, poorly fitted or top-dose-only effect, or another doubt; inactive = no such curve, though single readings can be large; an effect the other way counts as inactive or inconclusive.
SMILES,MCF10A rereplic,SW480 rereplic,D3 ag,KB-3-1 tox,D3 antag,KB-V1 cytotox
O=C(Nc1nccs1)c1cc(-c2ccccc2)nc2ccccc12,?,0,44,0,0,?
COC(=O)c1[nH]c2c(c1C)C(=O)CC(c1ccccc1)C2 (stereo not drawn),0,0,0,1.3µM,0,0.581µM
C=C(C)COc1ccc(-c2[nH]ncc2Oc2cccc(OC)c2)c(O)c1,?,?,0,0,-56,?
Cc1nc([N+](=O)[O-])cn1CC(=O)c1ccc(Br)cc1,0,0,0,0,0,?
CCOC(=O)c1ccccc1OC(=O)NNc1ccccc1,0,0,0,12µM,0,0
CCOC(=O)c1c(C)[nH]c(C)c1S(=O)(=O)N(C)CC(=O)Nc1cc(Cl)ccc1C,-,-,0,0,-,0
COc1ccccc1N(CC(=O)N1CCCCCC1)S(C)(=O)=O,0.33µM,?,0,0,0,0
O=C(CCNS(=O)(=O)c1ccccc1Cl)N1CCN(c2ccccn2)CC1,0,0,0,?,0,16µM
Cc1c(C(=O)Oc2ccc(Br)cc2)sc2ncn(Cc3ccccc3F)c(=O)c12,-,-,0,0,-,0
CCN1CCN(C2=C(NS(=O)(=O)c3ccc(NC(C)=O)cc3)C(=O)c3ccccc3C2=O)CC1,?,0,0,?,0,0
COc1ccc(C(CNC(=O)c2cccc(S(=O)(=O)Nc3ccccc3OC)c2)N2CCCCC2)cc1 (stereo not drawn),0,?,0,0,-81,0
Oc1c(N=NC(=S)Nc2ccccc2F)c2ccccc2n1Cc1cccc(Cl)c1,0,0,0,6.51µM,0,0
Clc1ccc([C@H](Cn2ccnc2)OCc2c(Cl)cccc2Cl)c(Cl)c1,?,0,-,-,-,-
COc1cc(C)ccc1OCCSc1nc2ccc(NC(=O)c3ccc(F)cc3)cc2s1,-,-,0,0,-,0
O=C(Nc1ccc(OC(F)(F)F)cc1)C1CCN(S(=O)(=O)c2cccs2)CC1,-,-,0,21µM,-,0
CN1/C(=C\C=O)C(C)(C)c2ccccc21,0,0,0,0,0,0
BrC(=C\c1ccccc1)/C=N/n1cnnc1,16µM,0,0,0,0,?
CCN(CC)CCN(Cc1cc2cc(C)c(C)cc2[nH]c1=O)C(=S)NCc1ccco1,0,0,0,0,-72.3,0
COc1ccc(C2N=C(c3ccccc3)NC(c3ccccc3)=N2)cc1,2.6µM,?,0,0,0,?
CC(C)C(C(=O)OCC(=O)c1cccc([N+](=O)[O-])c1)N1C(=O)[C@@H]2[C@H]3CC[C@H](C3)[C@@H]2C1=O (stereo partly drawn),0,0,0,0,0,21µM
O=C(Nc1cc(=O)c2ccccc2o1)N1CCCCC1,?,0,0,0,0,11.6µM
COc1cccc(N2CCN(C(=S)Nc3cc(C)cc(C)c3)CC2)c1,11µM,?,0,0,0,?
COc1ccc(S(=O)(=O)N2CCC3(CC2)OCCN3S(=O)(=O)c2c(C)cc(C)cc2C)cc1,0,0,0,0,0,0
CCN(CC)S(=O)(=O)c1ccc2c(c1)N(CC(=O)Nc1c(C)cccc1C)C(=O)CO2,-,-,0,-,-,-
O=C(Nc1ccccc1Br)c1ccccc1-c1ccccc1,13µM,16µM,0,7.3µM,0,?
SMILES,MCF10A rereplic,SW480 rereplic,D3 ag,KB-3-1 tox,D3 antag,KB-V1 cytotox
Cc1c(C(=O)OCC2CCCO2)[nH]c2c1C(=O)CC(c1ccco1)C2 (stereo not drawn),3.66µM,2.91µM,0,3.26µM,0,4.11µM
O=C(O)C1CCN(c2nc(-c3ccccc3)nc3c2oc2ccccc23)CC1,0,0,0,0,0,0
CC(C)(CNC(=O)c1ccccc1NS(C)(=O)=O)N1CCCCC1,0,0,0,0,-58,0
CCn1c(=O)c(C(=O)NNC(=O)c2ccccc2)c(O)c2ccccc21,0,0,0,0,0,?
Cc1ccc(-c2csc(NCCn3c(-c4ccncc4)nc4cc(C(F)(F)F)ccc43)n2)cc1,?,0,0,?,0,0
C=CCn1c(=O)n2ncnc2c2c3c(sc21)CCCC3,0,0,0,0,0,15µM
CC1CCCCN1S(=O)(=O)c1ccc(C(=O)Nc2nnc(-c3ccco3)o2)cc1 (stereo not drawn),0,?,0,?,0,5.8µM
CCOC(=O)c1c(NC(=O)CN2CCCCC2)sc(CN(C)C)c1-c1ccccc1,26µM,16µM,0,0,0,0
CC(Oc1ccccc1)C(=O)N1CCN(Cc2cc(=O)n3nc(-c4ccccc4Cl)sc3n2)CC1 (stereo not drawn),-,-,0,0,-,0
CCOc1ccccc1NC(=O)C1CCN(S(=O)(=O)c2c(C)noc2/C=C/c2ccc(C)cc2)CC1,-,-,0,0,-,0
CCOc1ccc(C(C)NC(=O)c2ccccc2F)cc1 (stereo not drawn),0,0,0,0,0,16µM
O=S(=O)(Nc1cc(Sc2ncn[nH]2)c(O)c2ccccc12)c1ccccc1,1µM,10µM,0,0,-100,0
Cc1ccc(-c2cc(C(=O)Nc3c(C(=O)c4ccc(C)c(F)c4)oc4ccccc34)no2)cc1,-,-,0,0,-,?
O=C(Nc1ccc(S(=O)(=O)Nc2ccc(F)cc2)cc1)c1ccc(CN2CCOCC2)cc1,?,?,0,3.66µM,0,?
Cc1ccc(Nc2nc(-c3c(C)nc4ncccn34)cs2)cc1,?,0.058µM,0,0.0058µM,0,0.33µM
O=c1cc(CNc2cc(C(F)(F)F)cc(C(F)(F)F)c2)nc2sccn12,?,0,0,23.1µM,0,25.9µM
COc1ccc(C(=O)Nn2c(SCC(=O)c3ccccc3)nc3ccccc3c2=O)cc1,0,0,0,0,0,0
COC(=O)c1c(C)n(-c2ccccc2)c2ccc(O)cc12,?,?,0,?,0,21µM
O=C(CSc1nc2ccccc2s1)N/N=C/c1ccc(C(=O)O)cc1,0,0,0,0,0,?
CCCCCn1c(=N)c(S(=O)(=O)c2ccc(Cl)cc2)cc2c(=O)n3cccc(C)c3nc21,?,0,0,?,0,8.2µM
O=C(NC1=NCCS1)c1cccc(S(=O)(=O)N2CCc3ccccc32)c1,0[9.22 µM],?,0,0,0,?
C/C(=C\c1ccco1)CN1CCN(Cc2ccc(C)o2)C(CCO)C1 (stereo not drawn),0,0,0,0,-70,0
Cc1cc(C)cc(N(C(=O)CNC(=O)c2cccs2)C(C(=O)NC2CCCC2)c2cccnc2)c1 (stereo not drawn),21µM,0,0,0,0,0
Cc1cc2ccccc2cc1C(=O)c1ccccc1,?,?,0,0,0,0
COc1ccccc1-c1nn2c(C(F)(F)F)nnc2s1,0,0,0,?,0,7.3µM
